The record followed here is PubChem BioAssay (NCATS).

Structures are written as SMILES. Inconclusive results are not listed. Entries that show only a call come without a potency. Unmarked numbers belong to inactive results. The source made the active and inactive calls. Calls follow the shape of the dose curve; as a rule, active = well fitted inhibition curve with a large enough effect; inconclusive = small, poorly fitted or top-dose-only effect; inactive = no such curve, though single readings can be large or run the other way.
Potency is read from the fitted curve at half-maximal effect.

A short description of this experiment: Primary qHTS for small molecule stabilizers of the endoplasmic reticulum resident proteome: Secreted ER Calcium Modulated Protein (SERCaMP) assay (AID 1508630). The note with it: SH-SY5Y GLuc-SERCaMP (Gaussia luciferase released on ER calcium loss) secretion, thapsigargin, luminescence; series mostly up to 38.4 µM. The method, boiled down: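 The SH-SY5Y reporter protocol was run at 3 concentrations up to 38.3 uM (primary) or 11 concentrations (follow-up): 16 h compound, 100 nM thapsigargin for 4 h, then extracellular luciferase luminescence.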
(In general: Quantitative high-throughput screening tests each substance at several concentrations.)
In the case of `COC1C(O)C(CO)OC1n1cnc2c(NC3CCCCC3)ncnc21` (stereo unspecified), the Potency result was “inactive”.

Regarding `C/C(O)=C1\C(=O)[C@@H]2[C@H]3c4c[nH]c5cccc(c45)C[C@H]3C(C)(C)N2C1=O`, the Potency entry was “inactive”.

For `CO[C@H]1C[C@@H]2CC[C@@H](C)[C@@](O)(O2)C(=O)C(=O)N2CCCC[C@H]2C(=O)O[C@H](C(C)C[C@H]2CC[C@@H](O)[C@H](OC)C2)CC(=O)[C@H](C)/C=C(\C)[C@@H](O)[C@@H](OC)C(=O)[C@H](C)C[C@H](C)/C=C/C=C/C=C/1C` (stereo partly specified), the Potency result was “inactive”.

`CCC(=O)NC1CCc2cccc(OC)c2C1` (stereo unspecified): the Potency result was “inactive”.

Take `NC(C(=O)O)[C@H](O)C(=O)O` (stereo partly specified): the Potency entry was “inactive”.

Turning to `CCCCC/C=C\C/C=C\C/C=C\C/C=C\CCCC(=O)O[C@@H](CO)COC(=O)CCCCCCCCCCCCCCCCC`, the activity change, negative = inhibition is -0.0647% [at 3.88 µM].

For `CC[C@H](C)[C@H](NC(=O)[C@H](CCCN=C(N)N)NC(=O)[C@H](CCCN=C(N)N)NC(=O)[C@H](CC(C)C)NC(=O)[C@H](Cc1ccccc1)NC(=O)CNC(=O)CN)C(=O)N[C@@H](CCCN=C(N)N)C(=O)N1CCC[C@H]1C(=O)N[C@@H](CCCCN)C(=O)N[C@@H](CC(C)C)C(=O)N[C@@H](CCCCN)C(=O)O`, the activity change, negative = inhibition was -2.68% [at 3.88 µM].

With `CC(=O)N[C@@H](CSC/C=C(\C)CCC=C(C)C)C(=O)O`, the Potency result was “inactive”.

For `C=C1/C(=C\C=C2/CCC[C@]3(C)C([C@H](C)CCCC(C)(C)O)CC[C@@H]23)C[C@@H](O)C[C@@H]1O` (stereo partly specified), the activity change, negative = inhibition was -19.4% [at 3.88 µM].

On to `CCCC(=O)NCCc1c(I)[nH]c2ccc(OC)cc12`, for which the Potency entry is “inactive”.

Consider `CCCCCCCCCCCCC/C=C/[C@@H](O)[C@H](CO)NC(=O)CCCCCCC`, for which the activity change, negative = inhibition is 18.1% [at 3.88 µM].

As to `CC(N)(C(=O)O)c1ccc(P(=O)(O)O)cc1` (stereo unspecified), the Potency result was “inactive”.

Turning to `Nc1c(S(=O)(=O)O)cc(Nc2ccc(Cl)cc2)c2c1C(=O)c1ccccc1C2=O`, the Potency result was “inactive”.

On to `CN1C/C(=C/c2ccc(B(O)O)cc2)C(=O)/C(=C/c2ccc(B(O)O)cc2)C1`, for which the Potency result is “inactive”.

Consider `CC1=C(/C=C/C(=C/C=C/C(C)=C/C(=O)O)c2ccc(C)cc2)C(C)(C)CCC1`, for which the Potency result was “inactive”.

As for `COc1ccc2[nH]cc(CCNC(=O)C3CC3)c2c1`, the Potency entry is “inactive”.

As for `OC[C@H]1O[C@@H](n2cnc3c(N[C@H]4C[C@H]5CC[C@@H]4C5)ncnc32)[C@H](O)[C@@H]1O`, the Potency result was “inactive”.

Take `NC(N)=NCCNS(=O)(=O)c1cccc2cnccc12`: the Potency result is “inactive”.

For the compound `O=Nc1ccc(O)c2ncccc12`, the Potency result was “inactive”.

On to `CC(=O)OCOC(c1ccc2ccccc2c1)P(=O)(OCOC(C)=O)OCOC(C)=O` (stereo unspecified), for which the Potency result was “inactive”.

As to `O=Cc1c2[nH]c3ccccc3c2cc2[nH]c3ccccc3c12`, the Potency result is “inactive”.

For the compound `COc1oc(=O)c2cc(N)ccc2c1Cl`, the Potency result is “inactive”.

For the compound `CC(C)n1cnc2c(NCc3ccccc3)nc(NCCO)nc21`, the Potency entry was “inactive”.

`COc1c(C=O)c(O)cc2c1C(=O)c1ccccc1C2=O`: the Potency result was “inactive”.

`CCCC(=O)Nc1nc2c(ncn2[C@@H]2O[C@H]3COP(=O)(O)O[C@@H]3[C@@H]2OC(=O)CCC)c(=O)[nH]1`: the Potency entry was “inactive”.

For `CCCCCCCC/C=C\CCCCCCCCOC[C@H](COP(=O)([O-])OCC[N+](C)(C)C)OC(C)=O`, the activity change, negative = inhibition is -15.7% [at 3.88 µM].

For `CC(=O)NC1C(OC2OC(CC(O)C3OC([N+]4=CCC(=O)NC4=O)C(O)C3O)C(O)C(O)C2NC(=O)/C=C/CCCCCCCCC(C)C)OC(CO)C(O)C1O` (stereo unspecified), the Potency was 1000 nM (active).

As for `N[C@@H](Cn1c2c(c(=O)[nH]c1=O)CCC2)C(=O)O`, the Potency entry was “inactive”.

With `CC12CCC3c4ccc(O)cc4CCC3C1CCC2O` (stereo unspecified), the Potency result is “inactive”.

With `CCCCCCCCCCCCCC(=O)N[C@H](C)[C@@H](O)c1ccccc1`, the activity change, negative = inhibition was -4.17% [at 3.88 µM].

Consider `NC(N)=NCCC[C@H](NC(=O)[C@@H](N)Cc1ccc(O)cc1)C(=O)O`, for which the activity change, negative = inhibition is -11.6% [at 3.88 µM].

For the compound `O=c1nc2ccccc2c2n1CC(CN1CCN(c3ccccc3)CC1)N2` (stereo unspecified), the Potency result is “inactive”.

As to `C=C1CC2COC(=O)C2(Cc2ccc3ccccc3c2)C1` (stereo unspecified), the Potency entry was “inactive”.

In the case of `O=C(O)CCc1cc(I)c(O)c(I)c1`, the Potency entry was “inactive”.

`CC(C)c1ccc2c(c1)CC[C@H]1[C@](C)(CN)CCC[C@]21C`: the Potency entry was “inactive”.

On to `COc1c(O)cc2oc(-c3ccc(O)cc3)cc(=O)c2c1O`, for which the Potency entry is “inactive”.
